The values below come from PubChem BioAssay (NCI).

About 83,000 compounds went through this panel and 20% of them were active in at least one assay; those are over-represented in the sample as a whole.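 Percent growth is the endpoint: 0 to 100 indicates growth inhibition (40 means 60% inhibition), 0 means no net growth, and negative values indicate cell death.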 Values without a mark were called inactive. Active and inactive are the calls of the source. Rule for the calls: active = growth percent below 10; inactive = the rest.

Among the test systems are SR leukemia; RPMI-8226 leukemia; OVCAR-8 ovarian; OVCAR-5 ovarian; OVCAR-4 ovarian; SK-OV-3 ovarian; IGROV1 ovarian; OVCAR-3 ovarian; HS 578T breast; NCI/ADR-RES ovarian; T-47D breast; BT-549 breast; MDA-MB-435 melanoma; SW-620 colon; MCF7 breast; HCT-116 colon; HCC-2998 colon; KM12 colon.
Holding throughout (experiment): NCI-60 one-dose screen, 48 h (100 = growth as untreated, 0 = no growth, -100 = all killed)
Details in all cases: 10 µM unless noted

For the compound `CN1CCN(c2ccc(/C=N/Nc3nc4ccccc4c(=O)n3-c3ccccc3)cc2)CC1`, the growth with SR leukemia was 93.4%; with RPMI-8226 leukemia it was 101%; with OVCAR-8 ovarian, 102%; in the experiment on OVCAR-5 ovarian, 107%; in the experiment on OVCAR-4 ovarian, 97.2%; with SK-OV-3 ovarian it was 109%. Besides, the growth in the experiment with IGROV1 ovarian was 104%; in the experiment on OVCAR-3 ovarian, 104%; in the experiment with HS 578T breast, 92.5%; in the experiment with NCI/ADR-RES ovarian it was 101%; with T-47D breast it was 92.6%; with BT-549 breast, 108%. Besides, the growth with MDA-MB-435 melanoma is 104%; in the experiment with SW-620 colon, 99.6%; in the experiment with MCF7 breast it was 93.3%; with HCT-116 colon it was 99%; in the experiment with HCC-2998 colon, 103%; with KM12 colon it was 99.8%.

For the compound `CN(Cc1ccccc1)S(=O)(=O)/N=C1\NC(=O)NC1=C(Cl)Cl`, the growth in the experiment on SR leukemia was -0.359% (active); in the experiment with RPMI-8226 leukemia, -1.12% (active); in the experiment with OVCAR-8 ovarian, 93.9%; in the experiment on OVCAR-5 ovarian, 11.9%; with OVCAR-4 ovarian, 91.8%; in the experiment with SK-OV-3 ovarian, 110%. Besides, the growth in the experiment on IGROV1 ovarian is 3.38% (active); in the experiment on OVCAR-3 ovarian, -81.7% (active); with HS 578T breast, 96.7%; with NCI/ADR-RES ovarian, 81.5%; in the experiment on T-47D breast, 56.8%; with BT-549 breast, 94.6%. For the same compound, the growth was 79.6% in the experiment on MDA-MB-435 melanoma; -49.5% (active) with SW-620 colon; 12.6% in the experiment with MCF7 breast; 21.3% in the experiment with HCT-116 colon; 71.8% in the experiment with HCC-2998 colon; 4.88% (active) with KM12 colon.

Regarding `NC(N)=Nc1ccc(Oc2cccc(Nc3ccc(Cl)c(C(F)(F)F)c3)c2)cc1`, the growth was -26.4% (active) in the experiment with SR leukemia; 33.7% in the experiment with RPMI-8226 leukemia; 68.6% in the experiment on OVCAR-8 ovarian; 58.8% in the experiment on OVCAR-5 ovarian; 55.6% in the experiment on OVCAR-4 ovarian; 82.6% in the experiment on SK-OV-3 ovarian. Further, the growth was 17.2% in the experiment with IGROV1 ovarian; 35% in the experiment on OVCAR-3 ovarian; 52% in the experiment with HS 578T breast; 91.6% in the experiment with NCI/ADR-RES ovarian; 35.3% in the experiment on T-47D breast; 77% with BT-549 breast. For the same compound, the growth in the experiment on MDA-MB-435 melanoma was 32.3%; with SW-620 colon it was 30.2%; in the experiment with MCF7 breast it was 11.3%; in the experiment with HCT-116 colon, 27.5%; with HCC-2998 colon it was 20.3%; in the experiment with KM12 colon, 7.04% (active).

Take `C=CCn1c(SCC(=O)Nc2ccc(C(=O)/C=C/c3ccc(Cl)cc3)cc2)nnc1-c1c[nH]c2ccccc12`: the growth with SR leukemia is 71.1%; with RPMI-8226 leukemia, 2.66% (active); in the experiment with OVCAR-8 ovarian it was 76.1%; in the experiment with OVCAR-5 ovarian, 97.3%; with OVCAR-4 ovarian, 66.9%; in the experiment on SK-OV-3 ovarian, 86.7%. The growth is 58.1% in the experiment with IGROV1 ovarian; 84% in the experiment with OVCAR-3 ovarian; 91.5% with HS 578T breast; 97.7% in the experiment on NCI/ADR-RES ovarian; 60.5% in the experiment on T-47D breast; 111% with BT-549 breast. Also, the growth with MDA-MB-435 melanoma was 83.5%; in the experiment on SW-620 colon it was 88.3%; in the experiment on MCF7 breast, 9.26% (active); in the experiment with HCT-116 colon it was -46% (active); with HCC-2998 colon, 97.1%; with KM12 colon it was 80.4%.

As for `CC(=O)O[C@@H]1C(=O)N(c2cnccn2)[C@H]1c1ccccc1[N+](=O)[O-]`, the growth was 11.5% in the experiment on SR leukemia; 13.3% in the experiment with RPMI-8226 leukemia; -20.5% (active) with OVCAR-8 ovarian; 26.8% with OVCAR-5 ovarian; 66.6% in the experiment on OVCAR-4 ovarian; 32.6% with SK-OV-3 ovarian. The growth with IGROV1 ovarian is 13.6%; in the experiment with OVCAR-3 ovarian, 2.08% (active); in the experiment with HS 578T breast, 13.8%; in the experiment on NCI/ADR-RES ovarian, 26.7%; with T-47D breast it was 85.2%; with BT-549 breast, -13.3% (active). Besides, the growth is -38.7% (active) with MDA-MB-435 melanoma; 20.1% in the experiment on SW-620 colon; 15.5% with MCF7 breast; -14.2% (active) in the experiment on HCT-116 colon; 31.5% with HCC-2998 colon; -2.26% (active) in the experiment on KM12 colon.

Regarding `COc1cc2nc(Cl)nc(Nc3cccc(C4=Nc5c(N)nc(N)nc5NC(c5ccccc5)C4)c3)c2cc1OC` (centres undefined), the growth with SR leukemia is -1.18% (active); in the experiment on RPMI-8226 leukemia, 49%; in the experiment with OVCAR-8 ovarian, 67.2%; with OVCAR-5 ovarian, 110%; with OVCAR-4 ovarian, 96.7%; with SK-OV-3 ovarian it was 121%. In addition, the growth in the experiment on IGROV1 ovarian is 86.7%; with OVCAR-3 ovarian, 77.7%; in the experiment on HS 578T breast it was 96.4%; with NCI/ADR-RES ovarian, 94.1%; in the experiment with T-47D breast, 67.5%; in the experiment on BT-549 breast it was 81.6%. Further, the growth in the experiment with MDA-MB-435 melanoma is 101%; in the experiment with SW-620 colon it was 85.4%; in the experiment on MCF7 breast, 70.5%; in the experiment with HCT-116 colon, 74.6%; in the experiment on HCC-2998 colon it was 94.3%; with KM12 colon, 78.3%.

With `O=C(CCn1c[n+](CC(=O)c2ccc(F)cc2)c2ccccc21)Nc1cccc2cccnc12`, the growth was 79.5% in the experiment on SR leukemia; 35.1% in the experiment with RPMI-8226 leukemia; 86.9% in the experiment with OVCAR-8 ovarian; 79.6% with OVCAR-5 ovarian; 52.3% in the experiment on OVCAR-4 ovarian; 88.2% in the experiment with SK-OV-3 ovarian. For the same compound, the growth in the experiment on IGROV1 ovarian was 39.4%; with OVCAR-3 ovarian, 55.4%; in the experiment with HS 578T breast, 84.5%; with NCI/ADR-RES ovarian, 96.5%; in the experiment on T-47D breast it was 53.9%; in the experiment with BT-549 breast, 69.9%. Also, the growth in the experiment with MDA-MB-435 melanoma is 79%; in the experiment with SW-620 colon, 92.3%; in the experiment on MCF7 breast it was 68%; with HCT-116 colon, 53.1%; in the experiment with HCC-2998 colon it was 87%; with KM12 colon, 76%.

For the compound `N/C(=N\C(N)=N\c1nc2ccccc2s1)c1cccc(F)c1`, the growth in the experiment with SR leukemia was 48.4% [5 µM]; in the experiment on RPMI-8226 leukemia, 84.4% [5 µM]; with OVCAR-8 ovarian it was 98.9% [5 µM]; in the experiment on OVCAR-5 ovarian, 102% [5 µM]; in the experiment with OVCAR-4 ovarian, 133% [5 µM]; in the experiment with SK-OV-3 ovarian it was 93.9% [5 µM]. Also, the growth in the experiment on IGROV1 ovarian was 68.4% [5 µM]; in the experiment on OVCAR-3 ovarian, 101% [5 µM]; with HS 578T breast it was 93.7% [5 µM]; in the experiment on NCI/ADR-RES ovarian, 86.3% [5 µM]; in the experiment with T-47D breast, 74.6% [5 µM]; in the experiment with BT-549 breast, 96.7% [5 µM]. The growth is 104% [5 µM] in the experiment with MDA-MB-435 melanoma; 97.2% [5 µM] in the experiment on SW-620 colon; 85.8% [5 µM] in the experiment with MCF7 breast; 89.3% [5 µM] in the experiment on HCT-116 colon; 112% [5 µM] with HCC-2998 colon; 99.9% [5 µM] in the experiment with KM12 colon.
